{"source": "PubChem BioAssay (NCATS)", "note": "Results filed as inconclusive are left out. Calls of active or inactive are those of the source. The call rests on the fitted dose curve; in most records, active means well fitted cell-killing curve with a large enough effect; inconclusive means small, poorly fitted or top-dose-only effect; inactive means no such curve, though single readings can be large or run the other way.", "data": [{"assay": "qHTS of pediatric cancer cell lines to identify multiple opportunities for drug repurposing: Primary screen for NB-EBc1 cells (AID 1347095); further: potency means the concentration at half of the fitted maximal effect;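 on activity change, negative = cytotoxic: plate controls were DMSO neutral control for no effect and bortezomib for full effect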", "conditions": "NB-EBc1 neuroblastoma viability, CellTiter-Glo luminescence, 48 h; series mostly up to 46 µM; activity change, negative = cytotoxic: at the top concentration", "procedure,_shortened": "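500-1,000 cells/well; 5 h pre-incubation 37 °C/5% CO2; compound pinned; 48 h; CellTiter-Glo, 15 min RT; luminescence. MIPE 11-pt from 0.78 nM, NPC 8-pt from 0.59 nM final. Bortezomib 2.3 µM final as positive control.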", "values": [{"compound": "CCO/N=C(\\CC)C1=C(O)CC(c2c(C)cc(C)cc2C)CC1=O", "note": "(stereo not given)", "activity change, negative = cytotoxic": "19.8% [at 92.7 µM] (inactive)"}, {"compound": "CCCN1CCO[C@@H]2c3cc(O)ccc3OC[C@@H]21", "Potency": "16.6 µM (active)"}, {"compound": "Cc1c(N)nc([C@H](CC(N)=O)NC[C@@H](N)C(N)=O)nc1C(=O)N[C@H](C(=O)N[C@@H](C)[C@H](O)[C@@H](C)C(=O)N[C@@H](C(=O)NCCc1nc(-c2nc(C(=O)NCCC[S+](C)C)cs2)cs1)[C@@H](C)O)C(O[C@H]1O[C@H](CO)[C@H](O)[C@@H](O)[C@@H]1O[C@H]1O[C@H](CO)[C@@H](O)[C@H](OC(N)=O)[C@H]1O)c1cnc[nH]1", "note": "(stereo not given in full)", "Potency": "1.32 µM (active)"}, {"compound": "CC(C)[C@H]1C(=O)N[C@H](CO)Cc2c[nH]c3cccc(c23)N1C", "activity change, negative = cytotoxic": "9.67% (inactive)"}, {"compound": "CC1(C)CC/C(=C/c2ccc(Cl)cc2)C1(O)Cn1cncn1", "note": "(stereo not given)", "activity change, negative = cytotoxic": "-22.1% [at 92.7 µM] (inactive)"}, {"compound": "CCCCOC(=O)c1ccccc1C(=O)OCc1ccccc1", "activity change, negative = cytotoxic": "17% [at 92.7 µM] (inactive)"}, {"compound": "Oc1ccc2c3c1O[C@H]1c4[nH]c5c(c4C[C@@]4(O)[C@@H](C2)N(CC2CC2)CC[C@]314)C[C@@]1(O)[C@H]2Cc3ccc(O)c4c3[C@@]1(CCN2CC1CC1)[C@H]5O4", "activity change, negative = cytotoxic": "9.02% (inactive)"}, {"compound": "CO/C=C(/C(=O)OC)c1ccccc1Oc1cc(Oc2ccccc2C#N)ncn1", "Potency": "27.3 µM (active)"}, {"compound": "CC[C@H]1C=CC=CC[C@@H](C)[C@H](O)[C@@](C)(O)C(=O)[C@@H](C)[C@H](O)[C@@H](C)C(=O)[C@@H](C)[C@H](O)[C@@H](C)C=CC(=O)O[C@@H]2[C@@H](C)[C@H](CC1)O[C@]1(CC[C@H](C)[C@H](C[C@@H](C)O)O1)[C@H]2C", "Potency": "0.0132 µM (active)"}, {"compound": "CCC(=O)O[C@@H]1C=C2CCC3C(CCC4(C)C3CC[C@@H]4OC(=O)CC)C2CC1", "note": "(stereo not given in full)", "activity change, negative = cytotoxic": "11.2% (inactive)"}, {"compound": "CCCCCC[C@H]1C(=O)O[C@H](C)[C@H](NC(=O)c2cccc(NC=O)c2O)C(=O)O[C@@H](C)[C@@H]1OC(=O)CC(C)C", "Potency": "0.0235 µM (active)"}, {"compound": "CC1(N2CCC(n3c([C@@H]4CCCNC4)nc4ccccc43)CC2)CCCCCCC1", "activity change, negative = cytotoxic": "-15.7% (inactive)"}, {"compound": "CC(C)(O)C(=O)Nc1ccc([N+](=O)[O-])c(C(F)(F)F)c1", "activity change, negative = cytotoxic": "-9.28% (inactive)"}, {"compound": "Cc1cc(O)ccc1Cl", "activity change, negative = cytotoxic": "14.5% (inactive)"}, {"compound": "O=C1C(I)=CC(=C(c2cc(I)c(O)c(I)c2)c2ccccc2C(=O)O)C=C1I", "activity change, negative = cytotoxic": "35.4% (inactive)"}, {"compound": "CC(=O)Nc1ccc(OC[C@](C)(O)C(=O)Nc2ccc([N+](=O)[O-])c(C(F)(F)F)c2)cc1", "activity change, negative = cytotoxic": "8.03% (inactive)"}, {"compound": "C=C[C@@H]1CN2CCC1C[C@H]2[C@H](O)c1ccnc2ccccc12", "note": "(stereo not given in full)", "activity change, negative = cytotoxic": "-8.24% (inactive)"}, {"compound": "CCN(CC)C(=O)c1ccc(C2=CC3(CCNCC3)Oc3cccc(O)c32)cc1", "activity change, negative = cytotoxic": "8.84% (inactive)"}, {"compound": "CC(N[C@H]1C[C@H]1c1ccccc1)c1ccc2c(c1)OCCO2", "note": "(stereo not given in full)", "activity change, negative = cytotoxic": "16.2% (inactive)"}, {"compound": "COc1ccc(CC2NCCc3cc(OC)c(OC)cc32)cc1OC", "note": "(stereo not given)", "activity change, negative = cytotoxic": "6.55% (inactive)"}]}]}
